High-throughput results as filed in PubChem.
MIN6 prolif = inducers of MIN6 beta-cell proliferation, primary screen, ATP luminescence, uHTS | 330,000 compounds, 0.29% hits | proliferation, % at 10 µM | MIN6 cells proliferation, ATPlite luminescence, 48 h; cells starved in 0.2% serum; 100% = growth in 10% serum;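 active = compounds whose signal lies at least 3.5 SD above the mean of all wells on their plate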
APOBEC3A inh = APOBEC3A ssDNA deaminase inhibitors, primary screen, selectivity assay for APOBEC3G inhibitor project, biochemical, FAM/TAMRA oligo cleavage fluorescence; 330,000 compounds, 0.41% hits; DNA dC->dU-editing enzyme APOBEC-3A (Homo sapiens), P31941; recombinant A3A, FAM/TAMRA ssDNA deamination fluorescence; inhibition, % at 20 µM;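 active = at least 40% inhibition at 20 µM here, with at most 30% in a related deaminase screen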
Target sequence (P31941 whole entry, looked up): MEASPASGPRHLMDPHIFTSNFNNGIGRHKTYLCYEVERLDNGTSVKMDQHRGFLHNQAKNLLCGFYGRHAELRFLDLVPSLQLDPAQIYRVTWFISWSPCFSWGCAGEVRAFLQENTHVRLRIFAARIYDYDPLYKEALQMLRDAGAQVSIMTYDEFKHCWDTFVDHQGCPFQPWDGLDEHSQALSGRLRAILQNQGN
A3G deaminase = APOBEC3G DNA deaminase inhibitors, primary screen, biochemical, fluorescence, single-stranded DNA substrate, uHTS; 330,000 compounds, 0.28% hits; inhibition, % at 20 µM; recombinant A3G, ssDNA deamination FAM/TAMRA fluorescence; DNA dC->dU-editing enzyme APOBEC-3G (Homo sapiens), Q9HC16;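 active = inhibition of at least 40% at 20 µM, with no more than 30% in the related APOBEC3A deaminase screen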
Target sequence (Q9HC16 whole entry, looked up): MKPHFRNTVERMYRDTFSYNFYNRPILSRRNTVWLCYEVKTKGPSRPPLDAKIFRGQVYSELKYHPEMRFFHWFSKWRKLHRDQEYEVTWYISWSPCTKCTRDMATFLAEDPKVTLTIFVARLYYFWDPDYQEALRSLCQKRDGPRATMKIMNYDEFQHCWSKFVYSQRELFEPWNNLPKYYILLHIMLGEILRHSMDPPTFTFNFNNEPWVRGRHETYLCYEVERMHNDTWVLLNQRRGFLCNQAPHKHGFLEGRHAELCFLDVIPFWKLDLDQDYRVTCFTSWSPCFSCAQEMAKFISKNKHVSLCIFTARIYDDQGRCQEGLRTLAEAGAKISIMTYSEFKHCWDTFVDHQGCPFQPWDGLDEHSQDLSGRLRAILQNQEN
VLA-4 inh = inhibition in human VLA-4 binding assay, primary screen, VLA-4 allosteric modulator project, MLPCN library, flow cytometry, VLA-4 expressing cells; 330,000 compounds, 0.2% hits; inhibition, % (about 7 µM as worked out from the volumes in the protocol); AID 2557, 2010; Integrin alpha-4 (Homo sapiens), P13612; ligand binding flow cytometry; in the data active = inhibition above about 50%
NRP1-CendR mod = modulators of CendR peptide binding to NRP-1, primary screen, biochemical, fluorescence polarization, uHTS | 360,000 compounds, 0.85% hits | AID 602438, 2012 | inhibition, % at 25 µM | FAM-RPARPAR peptide binding to NRP-1 | Neuropilin-1 (Homo sapiens), O14786;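 active = inhibition or corrected inhibition above about 18%, plus a signal ratio from 0.5 to 1.5, limit read from the data, passing the limit was not always enough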
VLA-4 allo CP = retest of VLA-4 allosteric modulators, confirmation, cell-based, cherry-picked plates, U937, HUTS-21 LIBS antibody. 1,300 compounds, 2% hits. U937 cells, HUTS-21 LIBS mAb binding, flow cytometry; LDV ligand present at threefold Kd. shares compounds with VLA-4 inh. inhibition, % at 6.7 µM; in the data active = inhibition above about 40%
A number is an active result; . = inactive; / = no result shown. In the library only some 1.8% were active in any assay of this set; here they are far more common.

SMILES	MIN6 prolif	APOBEC3A inh	A3G deaminase	VLA-4 inh	NRP1-CendR mod	VLA-4 allo CP
COc1ccc(C(=O)NCCCNC(=O)c2ccccn2)cc1Br	.	.	.	.	.	/
CC(=O)Nc1cccc(C(=O)NNC(=O)c2ccccc2-n2cccc2)c1	.	.	.	.	.	/
Cc1cccc(NC(=O)C2CCN(C(=O)c3ccc(Cl)cc3)CC2)n1	.	.	.	.	.	.
COC(=O)c1cc(C(=O)Nc2nnc(CC(C)(C)C)s2)cc([N+](=O)[O-])c1	.	.	.	51	.	.
O=C(Cc1c(F)cccc1Cl)Nc1cc(S(=O)(=O)N2CCCCC2)ccc1N1CCOCC1	.	.	.	.	.	/
CCN(CC)c1ccc(C2CC(=O)Nc3cc(OC)c(OC)cc32)cc1 (centres undefined)	.	.	.	.	.	.
COc1ccc(/C=N/N=C2/NC(=O)CC(C(=O)O)S2)cc1 (centres undefined)	.	.	.	.	.	/
CCC(=O)Nc1ccc2c(c1)ncn2-c1ccccc1	.	.	.	53	.	.
Fc1ccc(CNc2nc(-c3ccco3)cc(C(F)(F)F)n2)cc1	.	.	.	.	.	/
COc1ccc(C(=O)N2CCOC2CNC(=O)C(=O)NCc2ccccn2)cc1 (centres undefined)	/	/	/	/	.	/
O=c1c2[nH]c3cccc(Cl)c3c2ncn1CCN1CCCCC1	.	.	.	.	.	.
NC(=O)c1ccc(NC(=O)c2ccc(COc3ccc(F)cc3)o2)cc1	.	.	.	.	.	/
Cc1nc2cc(C(=O)O)ccc2s1	.	.	.	.	.	/
O=C(COC(=O)c1ccc(F)cc1)NCC1CCCCC1	.	.	.	51	.	.
Cn1c(NC(=O)c2ccc(C(C)(C)C)cc2)cc(=O)n(C)c1=O	.	.	.	53	.	.
CC(NC(=O)c1ccccc1F)c1nnc(SCC(=O)Nc2nccs2)n1C (centres undefined)	.	.	.	.	.	.
CCOC(=O)CN1C(=O)N(CC(=O)OCC)C(c2ccccc2)(c2ccccc2)C1=O	.	.	.	.	.	/
Cc1ccc(NC(=O)COC(=O)C2=NN(c3ccccc3)C(=O)CC2)c(Br)c1	.	.	.	.	.	/
CC(C)(C)n1[nH]c2c3c(ccc2c1=O)C(=O)c1ccccc1C3=O	.	.	.	.	.	/
CCOC(=O)N1CCN(C(=O)c2cccc(NC3=NC4CS(=O)(=O)CC4S3)c2)CC1 (centres undefined)	.	.	.	.	.	.
CCN(CC)S(=O)(=O)c1ccc(C(=O)Nc2cc(S(=O)(=O)N3CCOCC3)ccc2N2CCN(C)CC2)cc1	/	/	/	/	.	/
CCOc1ccc(CN2CCN(Cc3cn(CC)nc3C)CC2CCO)cc1 (centres undefined)	.	.	.	.	.	.
O=S(=O)(c1ccc(SCc2ccccc2F)nc1)N1CCCC1	.	.	.	.	.	/
Cc1nc(NC(=O)CSc2nnnn2C)sc1C	.	.	.	.	.	/
CCN(CC)C(=O)Cn1c(=O)oc2ccccc21	.	.	.	.	.	.
SMILES	MIN6 prolif	APOBEC3A inh	A3G deaminase	VLA-4 inh	NRP1-CendR mod	VLA-4 allo CP
COc1ccc(S(=O)(=O)N(CC(=O)NC(C)C)Cc2ccccc2)cc1	.	.	.	.	.	/
COc1cc2c(cc1OC)C(c1cc(OC)c(OC)cc1[N+](=O)[O-])N(C(C)=O)CC2 (centres undefined)	.	.	.	.	.	.
Cc1ccsc1C(C(=O)NCc1ccccc1)N(C(=O)c1csnn1)c1ccccc1 (centres undefined)	.	.	.	.	.	/
COc1ccc(CN2C(=O)c3cccnc3C2=O)cc1S(=O)(=O)N(C)c1cccc(C)c1	.	.	.	.	.	/
CCO[C@@H]1OC(C(=O)Nc2ccccc2)=C[C@H](C)[C@H]1CCCO	.	.	.	.	.	.
Cc1c(NC(=O)CSCc2ccco2)c(=O)n(-c2ccccc2)n1C	.	.	.	.	.	/
COc1ccc(C2CC(=O)Nc3cc(OC)c(OC)cc32)cc1Br (centres undefined)	.	.	.	.	.	.
COCC(=O)NCc1ccc2c(c1)OCO2	.	.	.	53	.	.
COc1cccc(-c2cc(=O)c3cc(NC(=O)c4ccc(Cl)cc4)ccc3[nH]2)c1	.	.	.	50	.	.
O=C(c1ccco1)N1CCN(C(=O)c2cc(-c3ccncc3)nc3ccc(Br)cc23)CC1	.	.	.	.	.	.
COc1cc2c(cc1OC)C(c1cccc(Br)c1)CC(=O)N2 (centres undefined)	.	.	.	.	.	/
Cc1ccc(NC(=O)CCNC(=O)c2ccccc2)cc1F	.	.	.	.	.	/
COc1ccc2nc(NCc3ccc(OC)c(OC)c3OC)sc2c1	/	/	/	/	.	/
COC(=O)c1ccc(NC(=S)N2CCC(C(N)=O)CC2)cc1	.	.	.	.	.	.
Cc1ccccc1-n1ccnc1SCC(=O)NC1CCCC1	.	.	.	.	.	/
O=C(c1cccc(S(=O)(=O)NCc2ccccc2)c1)N1CCCC1	.	.	.	.	.	/
CC(C)(C)OC(=O)CC12CCCCC1NC(=O)O2 (centres undefined)	.	.	.	.	.	/
Cc1ccc(Cc2ccccc2C(=O)O)cc1	/	/	/	/	.	/
O=C(CN(Cc1ccco1)C(=O)CNS(=O)(=O)c1ccc(F)cc1)NCc1ccco1	.	.	.	.	.	/
O=C(O)C1(O)C[C@H](O)C(O)[C@@H](O)C1 (some centres undefined)	.	.	.	50.4	.	.
COC(=O)c1cc(C)sc1NC(=O)c1ccco1	.	.	.	.	.	/
Cc1cc(C(=O)N2CCN(C(=O)c3ccco3)CC2)ccc1[N+](=O)[O-]	.	.	.	51	.	.
CC(C)N1CCC(n2nccc2NC(=O)c2ccc3c(c2)OCO3)CC1	.	.	.	.	.	/
N=c1n(Cc2ccccc2)c2ccccc2n1CC(O)COc1ccccc1 (centres undefined)	.	.	.	.	.	/
CCOC(=O)C1(Cc2ccccc2)CCCCCC1=O (centres undefined)	/	/	/	/	.	/
O=C(c1cccc(NC2=NC3CS(=O)(=O)CC3S2)c1)N1CCN(c2ncccn2)CC1 (centres undefined)	.	.	.	.	.	.
CCN(CC)c1ccc(CNc2ccc3c(c2)ncn3C(C)(C)C)cc1	.	.	.	54	.	.
COc1ccc(CN(CC(O)COCc2ccccc2)S(=O)(=O)c2ccccc2Br)cc1OC (centres undefined)	/	.	.	/	.	/
